High-throughput results as filed in PubChem BioAssay.
CHX counter – Cycloheximide Counterscreen for Small Molecule Inhibitors of Shiga Toxin; cell reporter, cycloheximide protein synthesis inhibition counterscreen; max response, %; 300,000 compounds, 12% hits; in the data active = max response mostly above about 13%, no sharp cut-off; inactive = mostly below about 14%; note: read at 38.3 µM for the half of the compounds with a filed dose; 0% is about no effect
Pf growth 48h – Primary qHTS for delayed death inhibitors of the malarial parasite plastid, 48 hour incubation | P. falciparum luciferase growth in erythrocytes, 48 h | Potency, µM (series often up to 28.7 µM), without a hit: at the highest dose activity change, negative = inhibition, usual class: inhibitors | 310,000 compounds, 5.9% hits | AID 504832, 2011; note: potency is the fitted concentration of half-maximal effect; % is set by controls: 0 for no effect and ±100 for the full control effect
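Luciferase-expressing parasites in RBCs, 2% Hct / 0.1% parasitemia final; RPMI 1640 + 0.5% Albumax; 37 C, 5% CO2, one generation; luminescence read-out, lower signal = inhibition.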
Shiga inhibitor – A qHTS for Small Molecule Inhibitors of Shiga Toxin | inhibition, % at 38.7 µM | 290,000 compounds, 9.2% hits | Vero cells, Shiga toxin protein synthesis inhibition reporter; in the data active = inhibition mostly above about 28%, no sharp cut-off; inactive = mostly below about 43%; note: 0% is about no effect
Pf growth 96h – Primary qHTS for delayed death inhibitors of the malarial parasite plastid, 96 hour incubation; P. falciparum luciferase reporter growth, 96 h; Potency, µM (top dose mostly 28.7 µM), without a hit: top-dose activity change, negative = inhibition, hits mostly inhibitors; 320,000 compounds, 6.9% hits; note: potency is the fitted concentration of half-maximal effect; % is set by controls: 0 for no effect and ±100 for the full control effect
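Compounds incubated with erythrocytes infected by luciferase-expressing P. falciparum (2% hematocrit, 0.05% parasitemia final) for 96 hours, 37 C in 5% CO2. Growth inhibition scored as decreased luciferase luminescence.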
* marks the source's active call; other numbers are inactive results; i = inactive; ? = inconclusive; . = no result given; + = active, no number; [ ] = another dose, or the depositor's remark. This is a sample that favours compounds with a hit; in the whole collection about 21% have one here. Unless noted, calls come from the whole dose curve; as a rule, active = well fitted inhibition curve with a large enough effect; inconclusive = small, poorly fitted or top-dose-only effect, or another doubt; inactive = no such curve, though single readings can be large or run the other way.

SMILES	CHX counter	Pf growth 48h	Shiga inhibitor	Pf growth 96h
O=C(O)CCN1C(=O)C2C3C=CC(C3)C2C1=O (stereo not given)	2	-4%	2	?
CC1COC(C)(CC(=O)NN2C(=O)c3ccccc3C2=O)O1 (stereo not given)	-2	28%	-12	2.6µM*
CCOC(=O)c1c2ccccc2[n+]([O-])n1CCO	.	-8%	.	89%
CSc1ccc(CNCCCSc2ncccn2)cc1	6	-14%	11	?
CCCCCCCCn1c(=O)c(C(=O)OC)c(N)c2ccccc21	-2	15µM*	8	?
COc1ccc(CCNCC(O)c2ccccc2)cc1 (stereo not given)	-2	9.3µM*	-1	?
CCOc1ccc2nc(NC3=NC(C)(C)C=C(C)N3)nc(C)c2c1	-3	.	-12	?
Cc1cc(C)nc(-n2nc(C)cc2NC(=O)CN2CCc3ccccc3C2)n1	-5	4.1µM*	64	-11%
COc1ccc(OC)c(/C=N/OC(=O)Nc2ccc(Cl)cc2)c1	4	2%	11	?
Oc1ccc2ccccc2c1C=Nc1ccccc1Br	1	2%	-7	18%
O=C(NNC1=Nc2cccc3cccc1c23)c1ccc(Br)cc1	8	12µM*	29	-27%
CCc1ccc(NC(=O)C2CCCN2S(=O)(=O)c2ccc3c(c2)C(C)(C)C(=O)N3C)cc1 (stereo not given)	10	?	7	-10%
CCOCCc1nnc(NC(=O)CS(=O)(=O)c2ccc(C)cc2)s1	-3	0%	-11	0.23µM*
CSc1sccc1/C=N/NC(=O)c1ccncc1	17	27%	+	-17%
CCN(CC)S(=O)(=O)c1cc(NC(=O)C2CCN(c3ncnc4sc(C)c(C)c34)CC2)ccc1Cl	.	12µM*	.	5.2µM*
CC(C)Cc1nc(SCC(=O)NCC2CCCO2)c2c(=O)n(C)c(=O)n(C)c2n1 (stereo not given)	-2	1%	-4	20%
CC(=O)Nc1ccc(NC(=O)CNC(=O)c2cccc(C)c2)cc1	7	29%	-9	37%
COc1cccc(NC(=O)CN(C)CC(=O)Nc2cccc(C(F)(F)F)c2)c1	2	-24%	-7	-14%
CCCCNC(=O)CC1N=C2c3ccccc3N=C(SCC(=O)Nc3ccc(OC)cc3)N2C1=O (stereo not given)	11	?	26	10µM*
O=C(c1cc2nc(-c3ccc(F)cc3)cc(C(F)(F)F)n2n1)N1CCCCC1c1cccnc1 (stereo not given)	5	3.7µM*	-2	-51%
O=C(c1ccc(=O)[nH]c1)N1CCN(S(=O)(=O)c2ccccc2)CC1	-2	4%	-5	7%
CCOC(=O)Cc1csc(NC(=O)c2cnc3sc(C)cn3c2=O)n1	43*	93%	88*	17%
Cc1c(C(=O)NCc2ccccn2)oc2ccccc12	32*	69%	39*	13%[5.75 µM]
CCC1C(c2ccccc2)NC(c2ccccc2)CC1(O)c1ccc(F)cc1 (stereo not given)	-1	10µM*	0	?
COc1ccc(-c2cc(C#N)nc(N3CCNCC3)n2)cc1	-1	.	-12	2.6µM*
SMILES	CHX counter	Pf growth 48h	Shiga inhibitor	Pf growth 96h
COc1ccc(S(=O)(=O)Nc2ccc(N3CCOCC3)cc2)cc1[N+](=O)[O-]	5	-12%	-10	-17%[5.75 µM]
COc1cccc(C(=O)Nc2ccccc2N2CCCC2)c1	1	-20%	13	136%
CC(=O)NC(CC(=O)OCC(=O)N1CCN(S(=O)(=O)c2ccc(C)cc2C)CC1)c1ccccc1 (stereo not given)	.	?	.	-18%
Cc1cc(C)nc(-n2nc(C)cc2NC(=O)CN2CCCC(C)C2)n1 (stereo not given)	-2	?	-9	104%
COc1ccc2[nH]c(C)c(CCN(Cc3cccs3)C(=S)Nc3ccccc3)c2c1	-1	0.83µM*	15	0.41µM*
CCOC(=O)Cc1csc(NC(=O)c2ccc(Cl)s2)n1	60*	.	54*	25%
O=C1N/C(=C\c2ccc(O)cc2)C(=O)c2ccccc21	34*	?	42	37%
CN(CCn1ccnc1)Cc1cn(-c2ccccc2)nc1-c1ccc2c(c1)OCO2	-2	?	13	45%
O=C(Nc1ccc(Cl)cc1)Nc1ccc2c(c1)OCO2	76*	120%	80*	-7%
CCOC(=O)Cc1csc(NC(=O)c2ccc(C)o2)n1	22*	46%	52*	-22%
FC(F)(F)c1ccc(/C=N/NC(=S)NC2CCCCC2)cc1	2	?	-6	3.3µM*
Cc1noc(C)c1COC(=O)Cc1ccc(Br)cc1	11	-12%	26	0%
O=C(N/N=C/C(Cl)=C\c1ccccc1)c1cccs1	51*	?	81*	3.7µM*
CCc1ccc(NC(=O)C(NS(=O)(=O)c2ccc3c(c2)CCN3C(C)=O)C(C)C)cc1 (stereo not given)	-1	?	-1	?
CN1CCN(NC(=O)c2cc(-c3cccc(Cl)c3)nc3ccccc23)CC1	-4	?	-8	5%
Cc1cc2cc(CNC(=O)c3ccc(S(=O)(=O)N(C)C)cc3)ccc2n1C	-2	?	-11	?
CC(C(=O)N1CCOCC1)n1cc([N+](=O)[O-])cn1 (stereo not given)	3	56%	-4	-10%
COc1cc(OC)c(OC)cc1CNCCc1cccc(F)c1	-4	.	11	23%
O=[N+]([O-])c1ccc(-c2csc(N3CCCCCC3)n2)cc1	17*	11%	26	?
O=C(N/N=C/C=C/c1ccccc1)NC1CCCCC1	16*	-7%	43	2%
COc1cccc(Nc2nc(N)nc(CCl)n2)c1	57*	?	146*	?
Cc1nnc(NC(=O)c2ccccc2NC(=O)c2ccccc2)s1	-1	-16%	15	-22%
Cc1ccc(-c2nc3ccccc3s2)cc1NC(=O)c1cc(-n2cnnc2)ccc1Cl	38*	126%	85*	i
CCCc1ccc2oc(C(=O)N3CCNC(=O)C3CC(=O)OC)c(C)c2c1 (stereo not given)	19*	-9%	-10	4%
CC/C=C/CC(=O)N[C@@H](c1ccccc1)[C@@H](O)C(=O)O[C@H]1C[C@@]2(O)[C@@H](OC(=O)c3ccccc3)C3[C@](C)(C(=O)[C@H](OC(C)=O)C(=C1C)C2(C)C)[C@@H](O)C[C@H]1OC[C@@]31OC(C)=O (stereo not given in full)	1	0.47µM*	1	0.33µM*
CCO[C@@H]1OC(C(=O)Nc2ccccc2)=C[C@H](C2CC2)[C@H]1CCCO	0	?	3	?
CCn1cc(C(=O)O)c(=O)c2cnc(N3CCN(C(=S)NC(=O)c4ccccc4)CC3)nc21	-1	49%	-3	?
Cc1ccc(Cl)cc1NC(=O)Cn1nc(-c2cccs2)ccc1=O	-4	1%	13	?
Cc1ccc(C)c(C(=O)CN2Cc3ccccc3C2=O)c1	22*	19%	65*	39%
O=C1C(Cl)=C(NCCN2CCOCC2)C(=O)c2ccccc21	32*	?	63*	?
